Only some compounds are listed: those with a hit (about 12% of all), similar ones and a draw of the others.
JMJD2A Tudor: blocks the human JMJD2A Tudor domain. O75164. AlphaScreen JMJD2A-Tudor / H3K4me3 peptide binding. Potency, µM (titrated, usually from 114 µM), actives largely listed as inhibitors. 4.4% of 390,000 active; further: nearly all actives have a fitted effect of over 50% in size
Sfp PPTase inh: blocks B. subtilis Sfp PPTase activity | Q9F4F7 | Biochemical Sfp PPTase activity, qHTS | Potency, µM, most hits filed as inhibitors | 3.5% of 310,000 active;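 further: the enzyme is Sfp with the accession as filed and its product quenches rhodamine fluorescence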
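Sfp 15 nM + cpd, 15 min RT; start w/ rhodamine-CoA 5 uM, BHQ-2-YbbR 12.5 uM (final); 50 mM Hepes pH 7.6, 10 mM MgCl2, 0.01% NP-40, 0.01% BSA; read 525/598 nm at 0 and 30 min.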
BAZ2B block: blocks human BAZ2B; Q9UIF8; AlphaScreen BAZ2B-H3K14Ac peptide displacement; Potency, µM (highest dose often 114 µM), most hits filed as inhibitors; 4.4% of 360,000 active; AID 504333; further: nearly all actives have a fitted effect of over 60% in size
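Protein-peptide AlphaScreen: BAZ2B 50 nM, b-H3K14Ac 50 nM, 1x PBS pH 7.4 + 0.01% Tween-20. Preincubation 30 min RT; cpd 30 min RT (top 110 uM); beads 20 min RT, light-protected.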
G9a inh: blocks human histone lysine methyltransferase G9a | Q96KQ7 | G9a H3K9 monomethylation, AlphaScreen, 2 h | Potency, µM (top dose mostly 102 µM), actives largely listed as inhibitors | 8.8% of 350,000 active | AID 504332; further: nearly all actives have a fitted effect of over 75% in size
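Readings reflect AlphaScreen signal from monomethyl-H3K9 antibody detection. HMT at 20 nM; substrate b-H3K9 500 nM; cofactor SAM 20 uM; 2 h RT reaction; compounds tested as titrations in qHTS with 15 min preincubation.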
HP1b binding inh: blocks HP1-beta chromodomain binding to methylated histone tails. AlphaScreen HP1-beta / biotin-H3K9me3 peptide binding. Potency, µM (series often up to 114 µM), usual class: inhibitors. 0.56% of 390,000 active. AID 540317; further: nearly all actives have a fitted effect of over 70% in size
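HP1-beta protein (50 nM final) preincubated 30 min at room temperature with biotinylated H3(1-18)K9me3 peptide (50 nM) in PBS pH 7.4, 0.01% Tween-20, then compound added for 30 min. AlphaScreen streptavidin donor/nickel chelate acceptor beads (10 ug/mL final), 30 min dark, luminescence read.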
A number is an active result; . = inactive; ? = inconclusive; / = no result shown; ! = not confirmed by another sample; [ ] = remark or other dose. The call rests on the fitted dose curve; in most records, active means well fitted curve in the direction sought with a large enough effect; inconclusive means small, poorly fitted or top-dose-only effect, or another doubt; inactive means no such curve, though single readings can be large; an effect the other way counts as inactive or inconclusive.

SMILES | JMJD2A Tudor | Sfp PPTase inh | BAZ2B block | G9a inh | HP1b binding inh
CC(C)c1ccc(-n2c(O)c(/C=N/NC(=O)c3ccncc3)c(=O)[nH]c2=O)cc1 | ? | . | ? | 18µM | .
Oc1ccc(Cl)cc1CN1CCN(Cc2ccccc2)CC1 | . | . | ? | ? | .
COC(=O)NC(=S)Nc1ccccc1NC(=S)NC(=O)OC | . | 31.6µM | / | / | .
O=C(CSc1nnnn1-c1ccccc1)Nc1ccc(N2CCOCC2)c(Cl)c1 | . | . | . | 13µM | .
CS(=O)(=O)N1CCCC(C(=O)N2CCC3(CC2)OCCO3)C1 (centres undefined) | . | . | . | . | .
C[n+]1ccc(-c2ccncc2)cc1 | 40µM | . | . | 16µM | .
CC[N+](CC)(CC)CCOc1cccc(OCC[N+](CC)(CC)CC)c1OCC[N+](CC)(CC)CC | 22µM | ? | . | 5.3µM! | .
CNCCCc1ccccc1 | . | . | . | .[2.33 µM] | .
[O-]/[N+](=C/c1cccnc1)c1ccc(Br)cc1 | . | 13µM | ? | ? | .
CCOc1ccc(N2C(=O)NC(=O)/C(=C\c3ccccc3[N+](=O)[O-])C2=O)cc1 | . | 45µM | . | 32µM | .
CNCCc1ccc(OC)c(OC)c1 | . | . | . | ? | .
O=C1NC(=O)N(Cc2ccccc2)C(=O)/C1=C\c1ccco1 | ? | . | 40µM | 35µM | ?
CCN(CC)S(=O)(=O)c1cccc(N=Nc2c(O)n(CC)c(=S)n(CC)c2=O)c1 | 20µM | . | ? | ? | ?
O=C1NC(=S)NC(=O)C12C(c1ccc(F)cc1)NC(=S)NC2c1ccc(F)cc1 (centres undefined) | . | 40µM | . | ? | .
O=C1C(Cl)=C(N2CCOCC2)C(=O)N1c1ccccc1F | . | . | . | 35µM | .
CC(=O)Nc1ccc(N=Cc2c(O)n(Cc3ccco3)c(=O)[nH]c2=O)cc1 | . | . | . | 50µM | .
C[C@@H](N)Cc1cnc[nH]1 | ? | . | / | ? | .
CN(C)C(=S)SC(=S)N(C)C | / | 11µM | / | 2.5µM | /
CCCCCCCCCCCCCC(=O)O[C@@H]1[C@@H](C)[C@@]2(O)[C@@H](C=C(CO)C[C@@]3(O)C(=O)C(C)=C[C@@H]23)C2C(C)(C)[C@@]21OC(C)=O (some centres undefined) | / | / | / | 7.9µM! | /
CN1C(=O)C(=CN2CCN(C(=O)c3ccco3)CC2)C(=O)N(C)C1=S | . | . | . | ? | .
C=CCn1c(O)c(C=NCCCn2ccnc2)c(=O)[nH]c1=O | . | . | . | / | .
O=c1[nH]c(=O)n(-c2cccc3ccccc23)c(O)c1C=NCc1ccc2c(c1)OCO2 | . | . | . | . | .
CC(=O)N1CCCSC1=Nc1ccccc1 | . | . | . | . | .
CN(C)c1ccc(CNC(=O)Cn2c(=O)oc3cc(S(=O)(=O)N4CCCCCC4)ccc32)cc1 | ? | / | 25µM | 11µM | .
C#CCOCCOCCOCCNc1nc(N2CCN(C(=O)CCCCCCCCCCNC(=O)[C@H]([C@@H](C)CC)n3cc(CCCCN=C(N)N)nn3)CC2)nc(N2CCN(C(=O)CCCCCCCCCCNC(=O)[C@H](CO)n3cc(CCCCCN)nn3)CC2)n1 | 56.2µM | / | 50.1µM | .[2.33 µM] | ?
SMILES | JMJD2A Tudor | Sfp PPTase inh | BAZ2B block | G9a inh | HP1b binding inh
COc1ccc(OCC(=O)N2CCCC(N3CCN(c4ccccc4C)CC3)C2)cc1 (centres undefined) | . | . | . | .[0.501 µM] | .
Cc1cc(C=C2C(=O)N(C)C(=S)N(C)C2=O)c(C)n1C1CCCC1 | ? | 56.2µM | ? | 11.2µM | .
CC1=C(O)C(=O)[C@H]2O[C@@H]2C1=O | / | 4µM | / | / | /
COc1cc(C2(C#N)CCN(C)CC2)cc(OC)c1OC | . | / | / | / | .
O=C1NC(=O)N(c2ccccc2F)C(=O)/C1=C/c1cn(CC(=O)N2CCOCC2)c2ccccc12 | . | ? | . | 16µM | .
C/C(=N\N(C)c1ccccc1)c1c(O)[nH]c(=O)[nH]c1=O | . | . | . | 50µM | .
Cc1cc(/C=C2\C(=O)NC(=S)N(C)C2=O)c(C)n1C1CCCCC1 | . | ? | . | ? | .
COC(=O)Cn1cc(C=C2C(=O)N(C)C(=O)N(C)C2=O)c2ccccc21 | . | . | . | / | .
Cc1ccc(Cl)cc1Nc1nn2c(=O)c3ccc(C(=O)NCc4cccs4)cc3nc2s1 | ? | / | ? | . | .
COc1ccc(N=C(C)c2c(O)[nH]c(=O)[nH]c2=O)cc1 | . | . | . | . | .
CCN1C(=O)C(=Cc2cc(C)n(C3CC3)c2C)C(=O)N(CC)C1=S | . | ? | . | 50.1µM | .
COc1ccc(CCNCc2ccccc2F)cc1OC | . | . | . | . | .
CCSc1nc2n(n1)C(c1ccc(Cl)cc1Cl)C(C(=O)Nc1ccccc1C)=C(C)N2 (centres undefined) | . | / | . | . | .
CCOC(=O)c1ccc(NC(c2ccc(N(C)C)cc2)P(=O)(OC(C)C)OC(C)C)cc1 (centres undefined) | 50µM | . | 32µM | 35µM | ?
C[N+]1(CCC(C(N)=O)(c2ccccc2)c2ccccc2)CCCCC1 | / | . | / | .[12.7 µM] | /
CCc1ccc2c(CN3CC=C(c4ccccc4)CC3)cc(=O)oc2c1 | . | . | . | . | .
COC(=O)NC(=C(Cl)Cl)P(=O)(c1ccccc1)c1ccccc1 | . | . | . | . | .
O=C(Cn1ncc2c3ccccc3n(Cc3ccccc3)c2c1=O)N1CCC2(CC1)OCCO2 | / | . | . | .[12.7 µM] | /
Cn1cc(C=C2C(=O)NC(=O)NC2=O)c2ccccc21 | ? | . | . | . | .
COP(=O)(OC)C1(O)C(=O)Nc2ccc(Br)cc21 (centres undefined) | . | . | . | 8.9µM | .
C=CCn1c(O)c(C(CC)=NCCc2ccccc2)c(=O)[nH]c1=O | . | . | . | . | .
O=C(COC(=O)Cc1ccccc1)Nc1cccnc1Cl | . | . | . | . | .
O=C1NC(=O)N(Cc2ccco2)C(=O)/C1=C/c1cccn1CCOc1ccccc1Cl | . | . | 45µM | ? | .
c1ccc2nc(N3CCNCC3)ccc2c1 | . | . | . | 11µM! | .
Cc1cccc(OCC(=O)N2CCN(Cc3ccc4c(c3)OCO4)CC2)c1 | ? | . | 50.1µM | 10µM | ?
COc1ccc(NC(=O)N2CCC3(CC2)OCCO3)cc1OC | . | . | . | . | .
COc1ccc(NP2(=O)OCC(C)(N)CO2)cc1 (centres undefined) | . | / | / | / | .
O=c1[nH]c2ccccc2o1 | 32µM | . | . | . | .
Fc1ccc(CCNCc2ccc(Cl)c(Cl)c2)cc1 | . | . | . | .[12.7 µM] | .
CCOC(=O)[C@@]12C(=O)C(=O)N[C@]1(c1ccccc1)C1OCCCC12 (some centres undefined) | . | . | . | . | .

Screening data from PubChem BioAssay.
